# From article PMC4336329 (PLoS ONE, 2015)
# In all, about 310,000 compounds went through this assay and about 14,000 (4.5%) showed an effect of 50% or more. Effects have a minus sign here. Only a selection was taken, and strong results are over-represented in it overall.
# Biological target: human ether-à-go-go-related gene (hERG) potassium channel (human, UniProt Q12809)
# Assay: primary screen, population patch clamp on CHO cells stably expressing hERG; higher = less effect of the substance
# 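Note: peak tail current of the secondary pulse compared with the same well before compound.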
# Sequence of human ether-à-go-go-related gene (hERG) potassium channel (Q12809 whole entry, looked up): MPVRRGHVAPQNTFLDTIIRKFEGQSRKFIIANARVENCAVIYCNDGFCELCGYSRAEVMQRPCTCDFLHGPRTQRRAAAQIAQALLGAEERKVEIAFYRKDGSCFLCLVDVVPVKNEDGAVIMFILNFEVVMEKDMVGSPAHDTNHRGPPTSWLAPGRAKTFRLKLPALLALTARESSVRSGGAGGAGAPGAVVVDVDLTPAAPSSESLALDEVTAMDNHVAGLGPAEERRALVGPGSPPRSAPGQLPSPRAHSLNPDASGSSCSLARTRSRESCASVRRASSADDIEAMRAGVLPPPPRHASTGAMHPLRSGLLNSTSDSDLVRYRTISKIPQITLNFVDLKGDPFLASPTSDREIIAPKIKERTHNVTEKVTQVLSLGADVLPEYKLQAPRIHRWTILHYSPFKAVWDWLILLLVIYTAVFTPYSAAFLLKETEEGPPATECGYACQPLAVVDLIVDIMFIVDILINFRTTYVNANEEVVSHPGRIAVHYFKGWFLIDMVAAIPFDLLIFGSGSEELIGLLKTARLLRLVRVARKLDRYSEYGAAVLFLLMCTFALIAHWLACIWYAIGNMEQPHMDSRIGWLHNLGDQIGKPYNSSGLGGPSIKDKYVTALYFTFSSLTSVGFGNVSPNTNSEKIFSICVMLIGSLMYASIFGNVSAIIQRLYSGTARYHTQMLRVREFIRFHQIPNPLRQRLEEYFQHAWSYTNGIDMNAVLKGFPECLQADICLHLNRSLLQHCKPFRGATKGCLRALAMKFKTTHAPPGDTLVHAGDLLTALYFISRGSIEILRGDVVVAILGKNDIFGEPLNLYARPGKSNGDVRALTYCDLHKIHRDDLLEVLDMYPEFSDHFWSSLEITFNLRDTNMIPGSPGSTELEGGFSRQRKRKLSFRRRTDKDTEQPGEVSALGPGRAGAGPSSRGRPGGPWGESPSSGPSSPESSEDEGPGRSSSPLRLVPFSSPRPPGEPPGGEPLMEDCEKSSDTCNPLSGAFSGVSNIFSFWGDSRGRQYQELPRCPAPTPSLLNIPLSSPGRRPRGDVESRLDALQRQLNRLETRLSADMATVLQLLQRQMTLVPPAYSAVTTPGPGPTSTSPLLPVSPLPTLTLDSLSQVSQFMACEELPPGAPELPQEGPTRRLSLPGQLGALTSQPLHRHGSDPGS
row,SMILES,"hERG current change (%, negative = inhibition) at 10uM [%]"
1,COc1ccccc1-c1cc2nc(C)c(CCC(=O)NCc3ccco3)c(C)n2n1,-43.1
2,Br.C=CCN1CCc2c(cc(O)c(O)c2Cl)C(c2ccccc2)C1 (centres unmarked),-41
3,COc1ccc2oc(=O)c(C(=O)N3CCCc4ccccc43)cc2c1,-63.1
4,Cc1c(NC(=O)c2ccccc2NC(=O)COc2ccccc2)cccc1C(=O)O,14.2
5,OCC1(Cc2ccccc2C(F)(F)F)CCN(Cc2ccncc2)CC1,-13.8
6,CCC1(CC)NC(=O)N(CC(=O)OC(C)C(=O)Nc2ccc(Cl)cn2)C1=O (centres unmarked),-51.7
7,COC(=O)c1[nH]c2ccc(Br)cc2c1NC(=O)CN1CCCCC1CCO (centres unmarked),-2.6
8,O=C(NNC(=O)c1cnccc1C(F)(F)F)c1ccc(Cl)cc1,11.1
9,CC(=O)N(Cc1nc2sc(C)c(C)c2c(=O)[nH]1)C1CCCC1,21.8
10,COc1cccc(CNCCc2ccccc2)c1OC.Cl,5.21
11,OCC1(Cc2cccc(Cl)c2)CCCN(Cc2cnn(-c3ccccc3)c2)C1 (centres unmarked),-54.7
12,COc1ccc(OC)c(NC(=O)CCCNC(=O)c2ccc(Cl)cc2)c1,-9.27
13,Cc1ccc(CNC(=O)C2CCN(c3nnc(N4CCCC4=O)s3)CC2)cc1,14.4
14,CCCOc1ccccc1C1CC(=O)NC2=C1C(=O)CCC2 (centres unmarked),-1.24
15,COc1ccc(C(=O)COC(=O)CN2C(=O)NC(C)(C)C2=O)cc1OC,-1.87
16,Cn1c(=O)n(CCCOc2ccc(Cl)cc2)c2ccccc21,-13.7
17,CCCCN(Cc1ccco1)C(=O)Cn1ncc2c(=O)oc3ccc(C)cc3c21,13.2
18,O=C(NN1C(=O)c2ccccc2NC1c1cccnc1)c1ccc([N+](=O)[O-])cc1 (centres unmarked),-37.5
19,CCOC(=O)C1=C(C)NC(=O)NC1c1ccc(OC(=O)c2ccco2)cc1 (centres unmarked),-2.08

row,SMILES,"hERG current change (%, negative = inhibition) at 10uM [%]"
1,Cc1ccc(C)c(S(=O)(=O)N/N=C/c2ccc(N(C)C)cc2)c1,16.1
2,CCN1CCN(CC(=O)Nc2cc(C(F)(F)F)ccc2OCCOC)CC1.O=C(O)C(=O)O,-75.4
3,O=c1c2ccccc2[nH]c(=S)n1CCN1CCCCC1,-1.11
4,COc1ccc(Cn2nnnc2CN2CCC(O)(c3ccc(F)cc3)CC2)cc1,-14.5
5,Cl.Clc1ccccc1CNCc1ccncc1,-0.497
6,COc1cc(OC)cc(-c2cc3nc(C)c(CCC(=O)Nc4nc(C)cs4)c(C)n3n2)c1,10
7,COc1cccc2c1OCC([C@@H]1C[C@H]3CN(Cc4cccc(Cl)c4)C(=O)[C@]34CCCN14)=C2,-45.2
8,CCOC(=O)c1cnc2c(cnn2C)c1NCc1ccc(OC)cc1,16
9,CCOC(=O)c1c(-c2ccccc2)csc1NC(=O)/C(C#N)=C/c1ccc(O)c(OC)c1,-7.1
10,CC(=O)Nc1ccc(S(=O)(=O)N2CCN(S(=O)(=O)c3ccccc3)CC2)cc1,11.7
11,O=c1[nH]c(O)c(/C=C2\C=Nc3ccccc32)[nH]1,20.9
12,COc1ccc(S(=O)(=O)NCC(c2cccnc2)N2CCN(Cc3ccccc3)CC2)cc1 (centres unmarked),-58.5
13,O=C(Nc1cccc(-c2cccc(F)c2)c1)C1CCN(C2CCC2)CC1,-71.5
14,CC(=O)c1c(C)[nH]c(C(=O)COC(=O)c2ccc3c(=O)n4c(nc3c2)CCC4)c1C,-0.297
15,Cc1ccccc1CN1CCN(CC(=O)NCCCN2CCN(c3ccc(F)cc3)CC2)C1=O,-71.2
16,CCCCc1ccc(S(=O)(=O)NC2CCS(=O)(=O)C2)cc1 (centres unmarked),-2.26
17,COc1cc2c(cc1OC)CN(CC(=O)Nc1ccc(C)cc1)CC2,-16.4
18,CC1CCCCN1CCCNC(=O)c1nn(C)c2c1CSc1ccccc1-2 (centres unmarked),-67.1
19,OC(CCN1CCOCC1)c1ccccc1 (centres unmarked),4.54

row,SMILES,"hERG current change (%, negative = inhibition) at 10uM [%]"
1,Cc1ccc(-c2onc(C)c2C)cc1S(=O)(=O)N1CCOc2ccccc21,9.26
2,O=C(NNC(=O)c1ccc([N+](=O)[O-])cc1)c1ccc(Br)cc1,14.5
3,O=C1C2C3C=CC(C3)C2C(=O)N1c1ccc(-c2nc3ccccc3c(=O)o2)cc1 (centres unmarked),19.6
4,COc1cccc(/C=C(\CC(=O)O)c2nc3ccccc3s2)c1,11.6
5,COc1cccc(NC(=S)N(CCCN2CCN(C)CC2)Cc2ccco2)c1,-36.2
6,O=C(N/N=C/c1cn(-c2ccccc2)nc1-c1cccnc1)c1cccnc1,-50.3
7,Cc1ccc(NC(=O)c2nc[nH]c2C(=O)NCCCCCNC(=O)OC(C)(C)C)cc1,-15.2
8,O=C(COc1ccccc1)Nc1cccc(-c2nc3cc4ccccc4cc3[nH]2)c1,-9.82
9,Cn1c(-c2ccc(F)cc2)cnc1NCc1ccc(F)cc1,-40.7
10,COC(=O)C1=C(C(=O)OC)[C@@H]2N(C)c3ccccc3[C@@]23C[C@@H](C(=O)OC)N(C(=O)c2ccco2)C3=N1,-13.9
11,COc1ccc(S(=O)(=O)Cc2ccc(C(=O)NCc3ccccc3OC)o2)cc1,-41.6
12,COc1cc2c(cc1OC)CN(C(=O)CNC(=O)c1ccc(OC(F)F)cc1)CC2,-52.5
13,Cc1ccccc1-n1cc(CNCc2c(C(=O)N(C)C)nc3ccc(Cl)cn23)cn1,-7.4
14,O=C(c1ccccc1)c1ccc(OCC(O)CN2CCCCC2)cc1 (centres unmarked),-39.9
15,O=C(NCCc1ccc(Cl)cc1)c1cc(-c2ccncc2)nc2ccccc12,4.23
16,O=C(O)c1ccc(Cl)c(NC(=S)NC(=O)c2cccc(COc3ccccc3)c2)c1,30.4
17,CN1CCc2c(sc(NC(=O)Cc3ccccc3)c2C(N)=O)C1.Cl,-16.2
18,COc1ccc(-n2ncc3c2CC(C)(C)CC3NC(=O)Cc2nonc2C)cc1 (centres unmarked),3.4
